# Results from PubChem BioAssay (NCI).
# About 83,000 compounds went through this panel and 20% of them were active in at least one assay; those are over-represented in the sample as a whole.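 Note: values are percent growth. 100 is the growth of untreated cells, values between 100 and 0 indicate rising inhibition; between -100 and 0 indicates cell death.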 Values without a mark were called inactive. Calls of active or inactive are those of the source.
# Test system: TK-10 renal
# Assay: NCI-60 one-dose screen, 48 h (100 = growth as untreated, 0 = no growth, -100 = all killed)
# Conditions: 10 µM unless noted
# Method: Growth inhibition of the TK-10 human tumor cell line is measured as a screen for anti-cancer activity. Cells are grown in 96 well plates and exposed to the test compound for 48 hours. Compounds are tested at a single concentration, which is 10^-5 M for most compounds. The reported endpoint is percent growth (GI% or GIPRCNT), where numbers from 0 - 100% represent growth inhibition, and numbers from -100% - 0 represent cell death. For example, a value of 40 represents 60% growth inhibition. A value of 0 means no net growth occurred over the course of the experiment. A value of -40 indicates 40% of cells at the beginning of the experiment died by the end of the experiment. A value of -100 means all cells are dead at the end of the experiment.
# NCI-60 Human Tumor Cell Lines Screen was performed using the standard one-dose NCI protocol, which is described in more detail at https://dtp.cancer.gov/discovery_development/nci-60/default.htm.
# Compounds with GIPRCNT values below 10 were considered active. Activity score was based on GIPRCNT using the following formula: […]
# Score is 0 for GIPRCNT values of 100 or above, 50 for GIPRCNT values of 0, and 100 for GIPRCNT values of -100.
row,SMILES,growth
1,N#Cc1c(-c2ccccn2)[nH]c(=S)[nH]c1=O,94.3%
2,CC(=O)OC1CCC2(C)C(=CC3C4CCC(=O)C4(C)CCC32)C1 (stereo not given),108%
3,N#Cc1c(N)nn(C(=O)c2ccc(NC(=O)c3ccccn3)cc2)c1-c1ccc(Cl)cc1,24.6%
4,O=C(Nc1cccc(C(F)(F)F)c1)Nc1cccc(C(F)(F)F)c1,-0.607% (active)
5,Clc1cc(Cl)cc(Nc2ccc3cc(OCCCN4CCOCC4)ccc3n2)c1,47%
6,CC/C=C\C/C=C\C[C@H](O)C/C=C1/C(=O)C=C[C@@H]1C/C=C\CCCC(=O)O,79%
7,COc1cccc(Nc2nccc(Nc3ccc4[nH]ncc4c3)n2)c1,-77.7% (active)
8,CC(=O)[C@@H]1CC[C@]2(COS(=O)(=O)c3ccc(C)cc3)CC[C@]3(C)[C@H](CC[C@@H]4[C@@]5(C)CCCNC(C)(C)[C@@H]5CC[C@]43C)[C@@H]12,106%
9,CC(=O)c1ccc(NCC(=O)Nc2ccccn2)cc1,146%
10,CCN1C(=O)N(CC)C2Nn3c(s/c(=C\c4ccc(Cl)cc4Cl)c3=O)=NC21 (stereo not given),15.8%
11,Cc1cc(C)c2c(-c3nnc(N)s3)cc(=O)oc2c1,108%
12,O=[N+]([O-])c1ccc(N2c3ccncc3Sc3ccncc32)cc1,105%
13,O=[N+]([O-])c1ccc(C2CC(c3ccccc3)=Nc3ccccc3S2)cc1 (stereo not given),148%
14,N#C/C(=C\c1ccc(Br)cc1)n1nnc2cc(F)c(F)cc21,32.1%
15,Cc1cc(N2CCCC2)nc(NCc2cc(Nc3ccnc4cc(Cl)ccc34)ccc2F)n1,-56.7% (active)
16,CCN(CC)c1nc(SCC(=O)Nc2nc3ccc(C)cc3s2)nc(-c2ccccc2)c1C#N,94.6%
17,Cc1ccccc1NC(=O)N/C(N)=N/c1nc(-c2cccc([N+](=O)[O-])c2)cs1,101%
18,O=c1ccn2nc3ccccc3c2[nH]1,121%
19,CCCCOc1nc2ccccc2cc1C1CNC(=O)c2ccccc2N1 (stereo not given),34.3%
20,COc1ccc(-c2nc(SCC(=O)Nc3nc(-c4ccccc4)cs3)[nH]c(=O)c2C#N)cc1,117%

row,SMILES,growth
1,COc1cc(C(=O)/C=C/c2c(-c3ccc(F)cc3)nc3sc(C)cn23)cc(OC)c1OC,52.2%
2,CCc1c2c(nc3ccc(OC(=O)NCc4ccc(B5OC(C)(C)C(C)(C)O5)cc4)cc13)-c1cc3c(c(=O)n1C2)COC(=O)[C@]3(O)CC,0.387% (active)
3,CC(C)C(NC(=O)C1(NC(=O)OCc2ccccc2)CCCC1)C(=O)O (stereo not given),108%
4,CN(c1ccccc1)c1ccc2c(c1)OCCC21CC1Nc1cnccc1C(=O)O (stereo not given),79.5%
5,CCc1ccccc1-n1c(-c2ccc(Cl)cc2)cc(-c2ccc(Cl)cc2)c(C#N)c1=O,94.5%
6,N#Cc1c(N)nc2c(C#N)c(NC(=O)c3ccccc3)nn2c1-c1ccccc1,135%
7,O=C1/C(=C\c2cccnc2)SC(=S)N1CCc1ccc(O)cc1,38.5%
8,COC(=O)c1ccc(CSc2nnc(-c3c(C)nc4ccc(C)cn34)o2)cc1,113%
9,CCCCCCCCCCN(CCCCCCCCCC)CC(=O)c1ccc2cc(Br)c3ccccc3c2c1,79.9%
10,Cn1cc(-c2csc(-c3ccccc3)n2)c2cccnc21,-45.7% [100 µM] (active)
11,O=C(Nc1cccc2c(O)c(N=Nc3ccc(S(=O)(=O)Nc4nccs4)cc3)cc(N=Nc3ccc(S(=O)(=O)Nc4nccs4)cc3)c12)C(Cl)Cl,122%
12,c1ccc2c(c1)nc(CN1CCOCC1)n1cc(N3CCCC3)nc21,114%
13,CC(C)(C)n1cc(-c2ccnc(NCCCNS(=O)(=O)c3ccccc3)c2)c(-c2ccccc2)n1,94.1%
14,CCOC(=O)c1c(-c2ccc(Cl)cc2)c(C#N)c(=O)n(-c2ccccc2CC)c1N,117%
15,C[C@H]1[C@H]2[C@H]3CC[C@@H]4[C@@]5(C)C/C(=C/c6cccnc6)C(=O)C(C)(C)[C@@H]5CC[C@@]4(C)[C@]3(C)CC[C@]23CO[C@]1(C)[C@@H](C(=O)/C=C\c1cccnc1)C3,-14.5% (active)
16,CC1CC2Oc3ccc(Cl)cc3C(=O)N2O1 (stereo not given),96.8%
17,O=C(Nc1cccc(Cl)c1)c1cc(N=Nc2ccc([N+](=O)[O-])cc2Cl)ccc1O,136%
18,C=CCSc1nc2ccccc2cc1/C=N/O,108%
19,COC(=O)[C@]12CC[C@@H](C)[C@H](C)[C@@H]1C1=CC[C@@H]3[C@@]4(C)C(C=O)=C[C@@](C)(COC(=O)/C=C/c5ccccc5)[C@@H]4[C@H](O)C[C@@]3(C)[C@]1(C)CC2,26%
20,C=C(C)[C@@H]1CC[C@]2(C(=O)NC3CCCCC3)CC[C@]3(C)[C@H](CC[C@@H]4[C@@]5(C)CCC(=O)C(C)(C)[C@@H]5CC[C@]43C)[C@@H]12,95.2%
